Pf Dd2 growth: inhibitors of Plasmodium falciparum Dd2 growth; P. falciparum Dd2 growth, SYBR Green, 72 h; 120,000 tested, 4.3% active; AID 1347417; Potency, µM (top dose mostly 28.9 µM), without a hit: top-dose activity, negative = inhibition, hits mostly inhibitors; active means well fitted inhibition curve with a large enough effect;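 further: plate controls were DMSO vehicle for no effect and reference drug for full effect; nearly all actives have a fitted effect of over 65% in size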
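Infected erythrocytes (Dd2, 0.3% parasitemia, 2.5% hematocrit final) are added to compound in RPMI-1640/Albumax II medium, grown 72 h at 37C in low oxygen, then lysed with saponin/Triton-X containing SYBR Green and read by fluorescence.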
Active calls of the source: *; [ ] = remark or other dose. Only a selection was taken, and hits are over-represented in it overall. Potency means the concentration at half of the fitted maximal effect.

For CCn1cc(S(=O)(=O)N2CCCC(c3nc(-c4cnccn4)no3)CCNC(=O)CC2)cn1 (centres undefined) the results were Pf Dd2 growth inactive.
`CS(=O)(=O)N1CCC(OC2CCN(C(=O)c3cccnc3)CC2)CC1` gave Pf Dd2 growth inactive.
For CC(=O)NC[C@H]1CCN(C(=O)c2ccc(C(F)(F)F)cc2)C[C@H]1N(C)C the results were Pf Dd2 growth 22%.
COc1ccc(C(CNC(=O)COc2cc(C)cc(C)c2)N2CCOCC2)cc1 (centres undefined) was read as Pf Dd2 growth -21%.
Screening COCC(=O)N1CCC(C(=O)NCc2cc(-c3cccc(F)c3)no2)CC1 returned Pf Dd2 growth -29%.
CN(C)CCNc1cc(-c2ccc3ccccc3n2)c2cc[nH]c2n1 was read as Pf Dd2 growth 13µM*.
`O=C(CN1CCSc2ccccc21)N1CCN(c2ccc(F)cc2)CC1` gave Pf Dd2 growth 3%.
`CN1CCC(Nc2ccc3c(n2)CN(Cc2ccc(C(F)(F)F)cc2)C(=O)CO3)CC1` gave Pf Dd2 growth -9%[44.1 µM].
`CS(=O)(=O)N1CCCN(S(=O)(=O)c2ccccc2)CCC(=O)NCC1` gave Pf Dd2 growth -19%.
Screening O=C(C1CCOCC1)N1CCCC(CCc2ccccc2C(F)(F)F)C1 (centres undefined) returned Pf Dd2 growth -10%.
`COc1ccc(C(=O)N[C@@H](Cc2ccccc2)C(=O)N2CCCOCCNC(=O)CC2)cc1` gave Pf Dd2 growth 6%.
CC1CCN(c2ccc(CNC(=O)C3CCCN(S(C)(=O)=O)CCC(=O)NCC3)cc2)CC1 (centres undefined) was read as Pf Dd2 growth inactive.
For COc1ccccc1CC(=O)Nc1ccc2ncnc(N3CCCCC3)c2c1 the results were Pf Dd2 growth inactive.
Screening Cc1nc(-c2ccccc2OC2CN(C(=O)c3cnn(C)c3)C2)no1 returned Pf Dd2 growth inactive.
`CCC(=O)N1CCN(c2nc3c(s2)CC(C(=O)O)CC3)CC1` (centres undefined) gave Pf Dd2 growth -21%.
For COc1cccc(-c2ncc3c(n2)OCCN(Cc2ccc(F)cc2F)C3=O)c1 the results were Pf Dd2 growth -21%[44.1 µM].
`Cc1cc(C)c(NC(=O)Nc2csc3c2CCCC3)c(C)c1` gave Pf Dd2 growth 86%[5.79 µM].
Fc1ccc(-c2cnc([C@@H]3COCCN3Cc3ncc[nH]3)[nH]2)cc1 was read as Pf Dd2 growth inactive.
`Cc1cccc(-n2c(=O)c3c(cc(C)n3C)n(CC(=O)Nc3c(C)cccc3C)c2=O)c1` gave Pf Dd2 growth 59%.
`O=C1Nc2ccccc2CC12CCN(Cc1ccccc1)CC2` gave Pf Dd2 growth 3.5µM*.
For Cc1ccc(N2C(=O)CSC23C(=O)N(CC(=O)Nc2ccc(C(C)C)cc2)c2ccccc23)cc1C (centres undefined) the results were Pf Dd2 growth 13µM*.
COc1cc(Cl)c(C)cc1NC(=O)CN1C(=O)C(c2ccccc2)=NC12CCCC2 was read as Pf Dd2 growth 11µM*.
`Cc1ccccc1N1CCCN(Cc2cccc(CCN)c2)CC1` gave Pf Dd2 growth 8.9µM*.
`O=C(c1ccc(F)c(F)c1)N1CCC2(CC1)N=C(c1cccc(Br)c1)NO2` gave Pf Dd2 growth inactive.
For O=S(=O)(c1ccc(-c2ccno2)s1)N1CCC2(CCNCC2)C1 the results were Pf Dd2 growth -21%.
For CN(C)c1ccc2ncc(Nc3ccccc3)n2n1 the results were Pf Dd2 growth -6%[44.1 µM].
Screening CNc1nc2c(c(C(=O)N3CCCC3)n1)CN(C(=O)Cn1nccc1C)CC2 returned Pf Dd2 growth -6%.
Screening Cc1nnc(-c2cc(-c3cccc(CO)c3)ccn2)n1C1CCCCC1 returned Pf Dd2 growth inactive.
For CCn1cc(C(=O)N2CCOc3c(O)cc(-c4ccccc4C)cc3C2)cn1 the results were Pf Dd2 growth 13µM*.
For C[C@]1(CO)[C@H]2Cc3sc(NC(=O)c4c(F)cccc4F)nc3[C@@H](CC(=O)O)[C@]2(C)CC[C@H]1O the results were Pf Dd2 growth -4%.
COc1ccc(-c2cc(-c3cccc(OC)c3OC)cn3cncc23)cc1 was read as Pf Dd2 growth 1µM*.
`Cc1ccc(-c2nc(-c3cccs3)c(-c3cccs3)[nH]2)cc1` gave Pf Dd2 growth -19%.
COc1cccc(CN2CCC3(CCCO3)CCC2=O)c1 (centres undefined) was read as Pf Dd2 growth -8%.
Cc1ccc(-c2ccccc2CN)c(C)c1 was read as Pf Dd2 growth 5µM*.
Screening COc1ccc(CN2CC[C@H](c3nnc(C)o3)C2)cc1 returned Pf Dd2 growth 8%[44.1 µM].
O=C1c2[nH]nc(-c3ccccc3O)c2C(c2ccccc2F)N1Cc1cccnc1 (centres undefined) was read as Pf Dd2 growth 10%.

Compound activity (PubChem BioAssay)
